This passage reports binding signal results from article PMC11006913.

Residue numbers refer to the chain shown, from its start.

Holding throughout (test): PBM; 200 nM protein, PBS
What all share (settings): dsDNA, one strand shown

Assay [1] concerns the target HOXB4 (Homo sapiens, UniProt P17483 148-234).
Assay [2] addresses T1, VENTX (Homo sapiens, UniProt O95231 78-163, R121Q).
T1 sequence: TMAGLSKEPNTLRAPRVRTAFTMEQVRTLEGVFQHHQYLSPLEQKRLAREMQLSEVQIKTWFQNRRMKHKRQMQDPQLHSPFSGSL

Assay [3] addresses HOXA4 (Homo sapiens, UniProt Q00056 201-287, R217L).
For assay [4], the target named is HOXB4 (Homo sapiens, UniProt P17483 148-234, V174I).
The target of assay [5] is VAX1 (Homo sapiens, UniProt Q5SQQ9 86-172, T142I).
In assay [6] the target is HOXA4 (Homo sapiens, UniProt Q00056 201-287, W262F).
Assay [7] addresses VAX1 (Homo sapiens, UniProt Q5SQQ9 86-172, K157R).
A further assay has as its target ALX4 (Homo sapiens, UniProt Q9H161 200-286).
Assay [8] concerns the target T2, PAX4 (Homo sapiens, UniProt O43316 9-242, R200K).
T2 sequence: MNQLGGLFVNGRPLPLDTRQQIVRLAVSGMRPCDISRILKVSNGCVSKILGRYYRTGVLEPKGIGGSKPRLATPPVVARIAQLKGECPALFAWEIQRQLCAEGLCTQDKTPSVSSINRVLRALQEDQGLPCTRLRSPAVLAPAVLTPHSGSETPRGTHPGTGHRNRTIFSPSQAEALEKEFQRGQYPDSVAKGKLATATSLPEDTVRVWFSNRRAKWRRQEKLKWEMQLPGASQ

Assay [9] addresses PRRX1 (Homo sapiens, UniProt P54821 80-166, F113S).
For assay [10], the target named is T3, VENTX (Homo sapiens, UniProt O95231 78-163, Y115F).
T3 sequence: T1 sequence with Y38F, Q44R

Assay [11] has as its target T4, PAX4 (Homo sapiens, UniProt O43316 9-242).
T4 sequence: T2 sequence with K192R

The target in assay [12] is HOXA2 (Homo sapiens, UniProt O43364 129-215, R185T).
The target of assay [13] is T5, PAX4 (Homo sapiens, UniProt O43316 9-242, R200Q).
T5 sequence: T2 sequence with K192Q

The target in assay [14] is HOXA2 (Homo sapiens, UniProt O43364 129-215, R185K).
Assay [15] concerns the target T6, PAX4 (Homo sapiens, UniProt O43316 9-242, F177V).
T6 sequence: T2 sequence with F169V, K192R

The target in assay [16] is MSX2 (Homo sapiens, UniProt P35548 130-214).
For assay [17], the target named is T7, PAX4 (Homo sapiens, UniProt O43316 9-242, F177Y).
T7 sequence: T2 sequence with F169Y, K192R

Assay [18] has as its target MSX2 (Homo sapiens, UniProt P35548 130-214, F161Y).
For assay [19], the target named is PRRX1 (Homo sapiens, UniProt P54821 80-166).
Chain of PRRX1 (Homo sapiens, UniProt P54821 80-166) (P54821 80-166): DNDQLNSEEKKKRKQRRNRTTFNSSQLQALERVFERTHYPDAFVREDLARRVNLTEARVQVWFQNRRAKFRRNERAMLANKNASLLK

Chain of ALX4 (Q9H161 200-286): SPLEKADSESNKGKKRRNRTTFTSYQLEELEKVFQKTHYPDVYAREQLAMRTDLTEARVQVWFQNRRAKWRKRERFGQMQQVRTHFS
Chain of PRRX1 (Homo sapiens, UniProt P54821 80-166, F113S) (P54821 80-166 F113S): as the sequence (P54821 80-166) above, with F34S counted along it
Chain of HOXA4 (Homo sapiens, UniProt Q00056 201-287, W262F) (Q00056 201-287 W262F): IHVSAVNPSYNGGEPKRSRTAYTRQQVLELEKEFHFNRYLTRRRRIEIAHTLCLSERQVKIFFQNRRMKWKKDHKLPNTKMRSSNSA
Chain of MSX2 (Homo sapiens, UniProt P35548 130-214, F161Y) (P35548 130-214 F161Y): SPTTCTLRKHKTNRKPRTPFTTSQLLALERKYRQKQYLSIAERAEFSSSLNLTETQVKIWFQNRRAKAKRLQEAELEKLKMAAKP
Chain of HOXA2 (Homo sapiens, UniProt O43364 129-215, R185T) (O43364 129-215 R185T): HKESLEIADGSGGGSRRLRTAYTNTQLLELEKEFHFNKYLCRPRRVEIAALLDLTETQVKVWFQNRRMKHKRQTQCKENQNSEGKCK
Chain of MSX2 (Homo sapiens, UniProt P35548 130-214) (P35548 130-214): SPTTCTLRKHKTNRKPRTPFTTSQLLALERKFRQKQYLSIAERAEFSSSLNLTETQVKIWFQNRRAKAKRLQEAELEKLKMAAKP
Chain of HOXA2 (Homo sapiens, UniProt O43364 129-215, R185K) (O43364 129-215 R185K): as the sequence (O43364 129-215 R185T) above, with T57K counted along it
Chain of HOXA4 (Homo sapiens, UniProt Q00056 201-287, R217L) (Q00056 201-287 R217L): as the sequence (Q00056 201-287 W262F) above, with R17L, F62W counted along it
Chain of VAX1 (Homo sapiens, UniProt Q5SQQ9 86-172, T142I) (Q5SQQ9 86-172 T142I): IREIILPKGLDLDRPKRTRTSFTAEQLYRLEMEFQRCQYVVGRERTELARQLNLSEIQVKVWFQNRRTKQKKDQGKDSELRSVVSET
Chain of VAX1 (Homo sapiens, UniProt Q5SQQ9 86-172, K157R) (Q5SQQ9 86-172 K157R): as the sequence (Q5SQQ9 86-172 T142I) above, with I57T, K72R counted along it
Chain of HOXB4 (Homo sapiens, UniProt P17483 148-234, V174I) (P17483 148-234 V174I): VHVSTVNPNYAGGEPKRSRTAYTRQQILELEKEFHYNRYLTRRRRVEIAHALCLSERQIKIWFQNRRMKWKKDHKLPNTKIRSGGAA
Chain of HOXB4 (Homo sapiens, UniProt P17483 148-234) (P17483 148-234): as the sequence (P17483 148-234 V174I) above, with I27V counted along it

As to ATTAATAG, the binding signal with HOXB4 [1] is 13 upbm affinity estimate (log intensity, higher = more binding, comparable within an allelic series); in the assay with VENTX [2], 11.7 upbm affinity estimate (log intensity, higher = more binding, comparable within an allelic series); with HOXA4 [3], 12 upbm affinity estimate (log intensity, higher = more binding, comparable within an allelic series); with HOXB4 [4] it was 13.7 upbm affinity estimate (log intensity, higher = more binding, comparable within an allelic series); in the assay with VAX1 [5], 12.5 upbm affinity estimate (log intensity, higher = more binding, comparable within an allelic series); with HOXA4 [6], 11.3 upbm affinity estimate (log intensity, higher = more binding, comparable within an allelic series). The binding signal with VAX1 [7] is 12.4 upbm affinity estimate (log intensity, higher = more binding, comparable within an allelic series).
As for ACCAATTA, the binding signal with VENTX [2] is 12.2 upbm affinity estimate (log intensity, higher = more binding, comparable within an allelic series); with ALX4, 14.2 upbm affinity estimate (log intensity, higher = more binding, comparable within an allelic series); with PAX4 [8], 11.6 upbm affinity estimate (log intensity, higher = more binding, comparable within an allelic series); with PRRX1 [9] it was 11.5 upbm affinity estimate (log intensity, higher = more binding, comparable within an allelic series); with VENTX [10] it was 11.8 upbm affinity estimate (log intensity, higher = more binding, comparable within an allelic series); with PAX4 [11] it was 12.2 upbm affinity estimate (log intensity, higher = more binding, comparable within an allelic series). Also, the binding signal with HOXA2 [12] is 12.8 upbm affinity estimate (log intensity, higher = more binding, comparable within an allelic series); in the assay with HOXB4 [4], 13.6 upbm affinity estimate (log intensity, higher = more binding, comparable within an allelic series); in the assay with PAX4 [13], 12.1 upbm affinity estimate (log intensity, higher = more binding, comparable within an allelic series); with HOXA2 [14], 13.2 upbm affinity estimate (log intensity, higher = more binding, comparable within an allelic series); in the assay with PAX4 [15] it was 10.5 upbm affinity estimate (log intensity, higher = more binding, comparable within an allelic series); with MSX2 [16], 14.2 upbm affinity estimate (log intensity, higher = more binding, comparable within an allelic series). The binding signal with PAX4 [17] was 10.8 upbm affinity estimate (log intensity, higher = more binding, comparable within an allelic series); with MSX2 [18], 13.8 upbm affinity estimate (log intensity, higher = more binding, comparable within an allelic series); in the assay with VAX1 [5] it was 12.4 upbm affinity estimate (log intensity, higher = more binding, comparable within an allelic series); with PRRX1 [19], 13.6 upbm affinity estimate (log intensity, higher = more binding, comparable within an allelic series); with VAX1 [7], 12.7 upbm affinity estimate (log intensity, higher = more binding, comparable within an allelic series).
For AATTAGTA, the binding signal in the assay with VENTX [2] was 11.7 upbm affinity estimate (log intensity, higher = more binding, comparable within an allelic series); with ALX4 it was 13.7 upbm affinity estimate (log intensity, higher = more binding, comparable within an allelic series); with PAX4 [8], 11.7 upbm affinity estimate (log intensity, higher = more binding, comparable within an allelic series); with PRRX1 [9] it was 11.1 upbm affinity estimate (log intensity, higher = more binding, comparable within an allelic series); with VENTX [10], 11.5 upbm affinity estimate (log intensity, higher = more binding, comparable within an allelic series); with PAX4 [11] it was 12.2 upbm affinity estimate (log intensity, higher = more binding, comparable within an allelic series). Further, the binding signal with PAX4 [13] is 11.9 upbm affinity estimate (log intensity, higher = more binding, comparable within an allelic series); with PAX4 [15], 10.5 upbm affinity estimate (log intensity, higher = more binding, comparable within an allelic series); with MSX2 [16], 13.3 upbm affinity estimate (log intensity, higher = more binding, comparable within an allelic series); in the assay with PAX4 [17] it was 10.9 upbm affinity estimate (log intensity, higher = more binding, comparable within an allelic series); in the assay with MSX2 [18], 12.9 upbm affinity estimate (log intensity, higher = more binding, comparable within an allelic series); with HOXA4 [6], 11.5 upbm affinity estimate (log intensity, higher = more binding, comparable within an allelic series).
Consider AATTAGCA, for which the binding signal was 11.7 upbm affinity estimate (log intensity, higher = more binding, comparable within an allelic series) with VENTX [2]; 13.6 upbm affinity estimate (log intensity, higher = more binding, comparable within an allelic series) with ALX4; 11.6 upbm affinity estimate (log intensity, higher = more binding, comparable within an allelic series) with PAX4 [8]; 11 upbm affinity estimate (log intensity, higher = more binding, comparable within an allelic series) in the assay with PRRX1 [9]; 11.5 upbm affinity estimate (log intensity, higher = more binding, comparable within an allelic series) with VENTX [10]; 12.1 upbm affinity estimate (log intensity, higher = more binding, comparable within an allelic series) in the assay with PAX4 [11]. For the same sequence, the binding signal was 12.4 upbm affinity estimate (log intensity, higher = more binding, comparable within an allelic series) with HOXA2 [12]; 11.9 upbm affinity estimate (log intensity, higher = more binding, comparable within an allelic series) with PAX4 [13]; 13 upbm affinity estimate (log intensity, higher = more binding, comparable within an allelic series) with HOXA2 [14]; 10.5 upbm affinity estimate (log intensity, higher = more binding, comparable within an allelic series) with PAX4 [15]; 10.9 upbm affinity estimate (log intensity, higher = more binding, comparable within an allelic series) with PAX4 [17]; 11.5 upbm affinity estimate (log intensity, higher = more binding, comparable within an allelic series) with HOXA4 [6]. In addition, the binding signal in the assay with PRRX1 [19] was 13.2 upbm affinity estimate (log intensity, higher = more binding, comparable within an allelic series).
As to ACAATTAG, the binding signal was 11.8 upbm affinity estimate (log intensity, higher = more binding, comparable within an allelic series) with VENTX [2]; 11.6 upbm affinity estimate (log intensity, higher = more binding, comparable within an allelic series) in the assay with VENTX [10]; 13.7 upbm affinity estimate (log intensity, higher = more binding, comparable within an allelic series) in the assay with MSX2 [16]; 13.3 upbm affinity estimate (log intensity, higher = more binding, comparable within an allelic series) with MSX2 [18].
Turning to AATTAACT, the binding signal with ALX4 is 13.9 upbm affinity estimate (log intensity, higher = more binding, comparable within an allelic series); with PAX4 [8] it was 11.7 upbm affinity estimate (log intensity, higher = more binding, comparable within an allelic series); in the assay with PRRX1 [9] it was 11.2 upbm affinity estimate (log intensity, higher = more binding, comparable within an allelic series); in the assay with PAX4 [11], 12.3 upbm affinity estimate (log intensity, higher = more binding, comparable within an allelic series); with HOXA2 [12], 12.5 upbm affinity estimate (log intensity, higher = more binding, comparable within an allelic series); with HOXA4 [3], 12.1 upbm affinity estimate (log intensity, higher = more binding, comparable within an allelic series). The binding signal with PAX4 [13] was 12.1 upbm affinity estimate (log intensity, higher = more binding, comparable within an allelic series); in the assay with PAX4 [15], 10.5 upbm affinity estimate (log intensity, higher = more binding, comparable within an allelic series); with MSX2 [16] it was 13.5 upbm affinity estimate (log intensity, higher = more binding, comparable within an allelic series); in the assay with PAX4 [17], 10.9 upbm affinity estimate (log intensity, higher = more binding, comparable within an allelic series); with MSX2 [18] it was 13.1 upbm affinity estimate (log intensity, higher = more binding, comparable within an allelic series); with HOXA4 [6], 11.5 upbm affinity estimate (log intensity, higher = more binding, comparable within an allelic series). For the same sequence, the binding signal with PRRX1 [19] is 13.3 upbm affinity estimate (log intensity, higher = more binding, comparable within an allelic series).
With AATTATAA, the binding signal with ALX4 is 13.7 upbm affinity estimate (log intensity, higher = more binding, comparable within an allelic series); in the assay with PRRX1 [9], 11.4 upbm affinity estimate (log intensity, higher = more binding, comparable within an allelic series); in the assay with MSX2 [16], 13.4 upbm affinity estimate (log intensity, higher = more binding, comparable within an allelic series); in the assay with MSX2 [18], 13 upbm affinity estimate (log intensity, higher = more binding, comparable within an allelic series); with PRRX1 [19], 13.3 upbm affinity estimate (log intensity, higher = more binding, comparable within an allelic series).
AATTAAGA: the binding signal is 13.6 upbm affinity estimate (log intensity, higher = more binding, comparable within an allelic series) in the assay with ALX4; 11.6 upbm affinity estimate (log intensity, higher = more binding, comparable within an allelic series) with PAX4 [8]; 11.2 upbm affinity estimate (log intensity, higher = more binding, comparable within an allelic series) with PRRX1 [9]; 12.2 upbm affinity estimate (log intensity, higher = more binding, comparable within an allelic series) with PAX4 [11]; 11.9 upbm affinity estimate (log intensity, higher = more binding, comparable within an allelic series) with PAX4 [13]; 10.5 upbm affinity estimate (log intensity, higher = more binding, comparable within an allelic series) with PAX4 [15]. The binding signal with PAX4 [17] is 10.9 upbm affinity estimate (log intensity, higher = more binding, comparable within an allelic series); with HOXA4 [6], 11.6 upbm affinity estimate (log intensity, higher = more binding, comparable within an allelic series).
